From PubChem BioAssay (EPA / NIEHS)
Where “and” joins values, the source holds several entries; their conditions need not be identical. Equal values may be shown once. Results filed as inconclusive are left out. More than one record can exist for a structure, and the calls need not agree. Calls of active or inactive are those of the source. How the source made its calls, unless noted: active means hit-call score of the fitted dose curve at least 0.9, where 1 is the maximum; inconclusive means response in the unintended direction; inactive means score below 0.9.

Key:
[1] = target: human Dopamine Transporter (DAT), SLC6A3 (gene 6531) (UniProt Q01959); assay: NVS_TR_hDAT: NovaScreen (NVS) Transporter Assay for human Dopamine Transporter (DAT) (AID 2283374);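 further: activity means loss of bound radioligand signal relative to DMSO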
human Dopamine Transporter (DAT), SLC6A3 (gene 6531), sequence (Q01959 whole entry, looked up): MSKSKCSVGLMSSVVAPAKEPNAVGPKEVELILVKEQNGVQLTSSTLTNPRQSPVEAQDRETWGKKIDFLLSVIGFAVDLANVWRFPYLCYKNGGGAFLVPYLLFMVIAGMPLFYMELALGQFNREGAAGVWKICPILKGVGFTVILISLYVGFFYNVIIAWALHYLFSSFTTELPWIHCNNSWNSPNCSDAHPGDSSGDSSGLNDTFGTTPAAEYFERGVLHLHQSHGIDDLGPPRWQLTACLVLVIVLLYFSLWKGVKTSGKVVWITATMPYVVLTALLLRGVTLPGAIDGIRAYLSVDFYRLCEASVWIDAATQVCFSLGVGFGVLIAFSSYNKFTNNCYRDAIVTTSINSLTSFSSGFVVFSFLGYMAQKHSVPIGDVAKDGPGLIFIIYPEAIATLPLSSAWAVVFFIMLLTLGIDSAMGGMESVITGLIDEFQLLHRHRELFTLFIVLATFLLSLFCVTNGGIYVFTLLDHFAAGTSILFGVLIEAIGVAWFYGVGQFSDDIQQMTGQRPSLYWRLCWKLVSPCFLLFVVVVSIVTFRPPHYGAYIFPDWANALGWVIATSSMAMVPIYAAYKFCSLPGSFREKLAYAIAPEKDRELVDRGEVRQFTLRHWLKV
Outline: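 Test chemicals were first screened in duplicate at 25 uM, with actives retested as concentration series. Displacement of a specific radioligand from cell-free human dopamine transporter was measured after 1 h by filtration and scintillation counting.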

[2] = target: human Norepinephrine Transporter (NET), SLC6A2 (gene 6530) (UniProt P23975); assay: NVS_TR_hNET: NovaScreen (NVS) Transporter Assay for human Norepinephrine Transporter (NET) (AID 2283377);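 further: cell-free membrane protein extracted from CHO cells expressing human NET; displacement of radioligand from human NET seen as loss of scintillation signal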
human Norepinephrine Transporter (NET), SLC6A2 (gene 6530), sequence (P23975 whole entry, looked up): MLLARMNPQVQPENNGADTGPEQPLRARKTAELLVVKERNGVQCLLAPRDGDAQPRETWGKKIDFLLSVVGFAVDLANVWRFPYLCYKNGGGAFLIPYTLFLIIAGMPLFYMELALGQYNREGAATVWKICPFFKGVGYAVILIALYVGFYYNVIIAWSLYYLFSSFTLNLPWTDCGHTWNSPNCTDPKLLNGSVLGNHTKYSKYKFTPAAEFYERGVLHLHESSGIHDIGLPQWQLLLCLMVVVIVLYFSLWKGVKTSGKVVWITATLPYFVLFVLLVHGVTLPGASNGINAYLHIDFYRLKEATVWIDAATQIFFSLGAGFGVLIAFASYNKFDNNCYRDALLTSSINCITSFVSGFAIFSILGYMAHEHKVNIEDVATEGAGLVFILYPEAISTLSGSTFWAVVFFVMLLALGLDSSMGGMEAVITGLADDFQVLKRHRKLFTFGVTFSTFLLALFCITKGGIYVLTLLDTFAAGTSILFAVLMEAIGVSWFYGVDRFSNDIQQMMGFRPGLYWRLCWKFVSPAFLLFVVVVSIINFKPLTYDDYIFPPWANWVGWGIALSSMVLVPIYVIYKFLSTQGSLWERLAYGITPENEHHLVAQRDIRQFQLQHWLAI
Outline: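 Scintillation counts of filter-retained radioligand served as the readout, taken 1 h post-dosing in a cell-free CHO-derived system. Test chemicals ran first at 25 uM in duplicate; confirmed hits were retested across concentrations.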

[3] = target: Bile acid receptor (Homo sapiens) (UniProt Q96RI1); assay: OT_FXR_FXRSRC1_0480: Odyssey Thera (OT) 8-hour HEK293T Protein-Complementation Assay for Farnesoid X receptor/SRC-1 Co-activator (AID 2283383)
Bile acid receptor (Homo sapiens), sequence (Q96RI1 whole entry, looked up, the tested form may be a part): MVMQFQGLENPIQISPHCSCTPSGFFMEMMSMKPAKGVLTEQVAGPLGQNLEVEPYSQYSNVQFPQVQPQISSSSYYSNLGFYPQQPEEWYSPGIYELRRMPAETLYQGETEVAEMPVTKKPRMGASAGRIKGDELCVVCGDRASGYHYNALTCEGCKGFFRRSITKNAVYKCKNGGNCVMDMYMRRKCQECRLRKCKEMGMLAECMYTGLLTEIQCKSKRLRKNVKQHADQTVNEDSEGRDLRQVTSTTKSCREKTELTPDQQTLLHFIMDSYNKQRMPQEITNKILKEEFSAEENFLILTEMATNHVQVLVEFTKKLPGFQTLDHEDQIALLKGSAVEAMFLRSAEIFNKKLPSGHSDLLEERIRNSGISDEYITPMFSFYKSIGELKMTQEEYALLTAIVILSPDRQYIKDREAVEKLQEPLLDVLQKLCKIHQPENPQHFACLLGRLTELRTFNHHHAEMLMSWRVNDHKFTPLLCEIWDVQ
Outline: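 Human kidney HEK293T cells carried FXR/SRC-1 fragment-complementation constructs. Compounds were added and incubated 8 h. Reporter reassembly upon receptor–co-activator interaction was then quantified by fluorescence, with curves fitted in the positive direction relative to DMSO.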

[4] = target: Bile acid receptor (Homo sapiens) (UniProt Q96RI1); assay: OT_FXR_FXRSRC1_1440: Odyssey Thera (OT) 24-hour HEK293T Protein-Complementation Assay for Farnesoid X receptor/SRC-1 Co-activator (AID 2283384)
Outline: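 Compounds are applied to human kidney HEK293T cells expressing bait and prey fused to reporter protein fragments; after 24 h, reconstituted reporter fluorescence is measured. Activity is fitted as signal gain over DMSO.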

[5] = target: Retinoic acid receptor RXR-alpha (Homo sapiens) (UniProt P19793); assay: OT_NURR1_NURR1RXRa_0480: Odyssey Thera (OT) 8-hour HEK293T Protein Complementation Assay for Nurr1/retinoid X receptor (RXR) (AID 2283385)
Retinoic acid receptor RXR-alpha (Homo sapiens), sequence (P19793 whole entry, looked up, the tested form may be a part): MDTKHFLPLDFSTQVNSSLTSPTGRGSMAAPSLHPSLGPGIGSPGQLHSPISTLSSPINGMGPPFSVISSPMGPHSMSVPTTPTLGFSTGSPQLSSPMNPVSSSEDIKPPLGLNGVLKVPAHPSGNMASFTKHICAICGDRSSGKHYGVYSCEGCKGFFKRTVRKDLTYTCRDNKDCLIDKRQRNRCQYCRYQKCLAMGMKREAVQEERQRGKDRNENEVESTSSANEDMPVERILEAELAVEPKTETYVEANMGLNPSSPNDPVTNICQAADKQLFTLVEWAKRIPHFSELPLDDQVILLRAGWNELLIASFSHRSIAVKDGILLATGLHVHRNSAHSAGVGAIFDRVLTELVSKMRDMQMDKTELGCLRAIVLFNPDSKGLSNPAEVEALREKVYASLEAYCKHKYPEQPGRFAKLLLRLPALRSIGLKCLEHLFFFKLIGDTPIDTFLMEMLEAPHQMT
Outline: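 8 h compound exposure, HEK293T; Nurr1/RXRα fragment complementation; fluorescence intensity; positive fitting direction vs DMSO baseline.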

[6] = target: Peroxisome proliferator-activated receptor gamma (Homo sapiens) (UniProt P37231); assay: OT_PPARg_PPARgSRC1_0480: Odyssey Thera (OT) 8-hour Protein-Complementation Assay for Peroxisome Proliferator-activated Receptor Gamma / SRC-1 Co-activator (AID 2283387)
Peroxisome proliferator-activated receptor gamma (Homo sapiens), sequence (P37231 whole entry, looked up, the tested form may be a part): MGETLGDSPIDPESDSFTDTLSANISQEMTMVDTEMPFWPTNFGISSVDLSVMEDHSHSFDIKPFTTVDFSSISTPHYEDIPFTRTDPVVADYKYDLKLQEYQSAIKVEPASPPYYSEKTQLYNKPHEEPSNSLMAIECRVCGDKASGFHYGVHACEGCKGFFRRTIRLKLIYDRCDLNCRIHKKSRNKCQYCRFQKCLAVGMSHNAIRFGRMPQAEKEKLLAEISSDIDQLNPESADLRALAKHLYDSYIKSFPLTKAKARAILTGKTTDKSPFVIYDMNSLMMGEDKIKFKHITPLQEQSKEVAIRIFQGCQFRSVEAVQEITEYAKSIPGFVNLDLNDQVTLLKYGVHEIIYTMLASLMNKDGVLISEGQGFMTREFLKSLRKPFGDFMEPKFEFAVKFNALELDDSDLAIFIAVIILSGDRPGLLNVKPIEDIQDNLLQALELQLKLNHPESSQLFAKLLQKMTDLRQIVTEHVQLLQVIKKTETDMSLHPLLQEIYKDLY
Outline: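 Split-YFP (IFP1/IFP2) PPARg/SRC-1 reporter, HEK293T, 37 °C, 5% CO2; 8 h compound; formaldehyde fix + Draq5; high-content imaging, N/C ratio, ≥350 cells/image, positive direction vs DMSO.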

[7] = target: Peroxisome proliferator-activated receptor gamma (Homo sapiens) (UniProt P37231); assay: OT_PPARg_PPARgSRC1_1440: Odyssey Thera (OT) 24-hour Protein-Complementation Assay for Peroxisome Proliferator-activated Receptor Gamma/ SRC-1 Co-activator (AID 2283388)
Outline: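 HEK293T cells transiently transfected with PPARg and SRC-1 fused via (Gly4Ser)2 linker to split Venus YFP fragments (IFP1/IFP2) were dosed 24 h; fixed, Draq5-stained, imaged at 488/635 nm; nuclear/cytoplasmic fluorescence ratio scored versus DMSO baseline, gain-of-signal.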

[8] = CEETOX_H295R_11DCORT: CeeTox H295R High-throughput Steroidogenesis Assay for 11-Deoxycortisol (11DCORT) (AID 2283432; active means hit-call score of the fitted dose curve at least 0.9, where 1 is the maximum; inactive means score below 0.9;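 on AC50: human adrenal H295R cells prestimulated with 10 µM forskolin for 48 h; 11-deoxycortisol secreted into the medium measured by LC-MS/MS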); settings: actives raise or lower the signal
Outline: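 Steroidogenesis in human H295R cells: 48 h chemical exposure after forskolin priming, 11-deoxycortisol measured by LC-MS/MS.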

[9] = CEETOX_H295R_OHPREG: CeeTox H295R High-throughput Steroidogenesis Assay for OH-Pregnenolone (OHPREG) (AID 2283434; active means hit-call score of the fitted dose curve at least 0.9, where 1 is the maximum; inactive means score below 0.9); settings: actives raise or lower the signal
Outline: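 Hormone levels in spent medium were measured by tandem mass spectrometry following liquid-liquid extraction. Cells (H295R) had been forskolin-stimulated (10 uM, 48 h) before a 48 h chemical exposure at 0.1% DMSO, with activity fitted in both directions against DMSO.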

[10] = CEETOX_H295R_OHPROG: CeeTox H295R High-throughput Steroidogenesis Assay for OH-Progesterone (OHPROG) (AID 2283435; active means hit-call score of the fitted dose curve at least 0.9, where 1 is the maximum; inactive means score below 0.9;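 on AC50: human adrenal H295R cells primed 48 h with 10 µM forskolin; 17alpha-hydroxyprogesterone secreted into medium measured by HPLC-MS/MS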); settings: actives raise or lower the signal
Outline: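 H295R, 10 uM forskolin prestim 48 h; cmpd in 0.1% DMSO 48 h; medium MTBE-extracted, HPLC-MS/MS for OH-progesterone; 7-pt std curve; bidirectional fit vs DMSO; MTT viability, chemicals diluted until viability >/=70%.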

[11] = CEETOX_H295R_CORTIC: CeeTox H295R High-throughput Steroidogenesis Assay for Corticosterone (CORTIC) (AID 2283437; active means hit-call score of the fitted dose curve at least 0.9, where 1 is the maximum; inactive means score below 0.9;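 further: corticosterone secreted into medium quantified by mass spectrometry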;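 on AC50: human H295R adrenal cells prestimulated with forskolin before chemical exposure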); settings: actives raise or lower the signal
Outline: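 Corticosterone secreted into medium is measured by reverse-phase HPLC with tandem MS following liquid-liquid extraction. Cells are forskolin-stimulated (10 uM, 48 h) before 48 h test exposure; activity fitted in both directions against DMSO.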

[12] = CEETOX_H295R_CORTISOL: CeeTox H295R High-throughput Steroidogenesis Assay for Cortisol (AID 2283438; active means hit-call score of the fitted dose curve at least 0.9, where 1 is the maximum; inactive means score below 0.9;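 further: cortisol secreted into medium quantified by LC-MS/MS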); settings: actives raise or lower the signal
Outline: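 Forskolin 10 uM 48 h prestim → test cmpd in DMSO (0.1% final) 48 h → medium MTBE-extracted → LC-MS/MS cortisol vs 7-pt std curve. Gain/loss of signal fitted vs DMSO. MTT viability in same wells.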

[13] = target: Estrogen receptor (Homo sapiens) (UniProt P03372); assay: OT_ERa_GFPERaERE_0480: Odyssey Thera (OT) 8-hour HeLa Transcription Induction Assay for Estrogen Receptor (AID 2283381; active means hit-call score of the fitted dose curve at least 0.9, where 1 is the maximum; inactive means score below 0.9)
Estrogen receptor (Homo sapiens), sequence (P03372 whole entry, looked up): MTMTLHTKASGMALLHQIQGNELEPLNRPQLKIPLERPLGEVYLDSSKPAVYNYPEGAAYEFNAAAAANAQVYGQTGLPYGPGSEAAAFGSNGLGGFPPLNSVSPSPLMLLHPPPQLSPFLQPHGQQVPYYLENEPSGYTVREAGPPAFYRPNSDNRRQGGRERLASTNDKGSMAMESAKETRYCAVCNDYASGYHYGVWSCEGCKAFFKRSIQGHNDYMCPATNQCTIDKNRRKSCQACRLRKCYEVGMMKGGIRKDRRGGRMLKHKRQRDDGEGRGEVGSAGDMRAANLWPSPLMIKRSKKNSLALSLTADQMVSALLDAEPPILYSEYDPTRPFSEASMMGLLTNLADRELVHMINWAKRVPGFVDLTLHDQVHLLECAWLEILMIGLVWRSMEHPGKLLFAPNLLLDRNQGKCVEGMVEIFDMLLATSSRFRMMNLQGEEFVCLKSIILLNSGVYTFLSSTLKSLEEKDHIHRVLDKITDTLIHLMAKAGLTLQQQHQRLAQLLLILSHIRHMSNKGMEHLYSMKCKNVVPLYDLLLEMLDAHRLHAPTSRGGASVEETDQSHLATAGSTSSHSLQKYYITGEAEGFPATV
Outline: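 Fluorescent reporter signal, imaged by microscopy and scored with image-analysis algorithms, was taken 8 h after chemical dosing of HeLa cells; activity was fitted upward relative to DMSO.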

[14] = target: Estrogen receptor (Homo sapiens) (UniProt P03372); assay: OT_ERa_GFPERaERE_0120: Odyssey Thera (OT) 2-hour HeLa Transcription Induction Assay for Estrogen Receptor (AID 2283382)
Outline: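 HeLa, 384-well, 2 h chemical exposure; GFP reporter induction (ERE), fluorescence microscopy; high content image analysis; positive fitting direction vs DMSO.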

[15] = target: Retinoic acid receptor RXR-alpha (Homo sapiens) (UniProt P19793); assay: OT_NURR1_NURR1RXRa_1440: Odyssey Thera (OT) 24-hour HEK293T Protein Complementation Assay for Nurr1/retinoid X receptor (RXR) (AID 2283386)
Outline: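 Interaction of Nurr1 with RXRα brings fused reporter fragments together in human HEK293T cells, restoring a functional reporter. Fluorescence intensity is measured 24 h after chemical treatment, and values are analysed in the positive direction against DMSO.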

[16] = CEETOX_H295R_ANDR: CeeTox H295R High-throughput Steroidogenesis Assay for Androstenedione (ANDR) (AID 2283436; active means hit-call score of the fitted dose curve at least 0.9, where 1 is the maximum; inactive means score below 0.9;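 further: human H295R adrenal cells exposed for 48 h with androstenedione measured in medium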); settings: actives raise or lower the signal
Outline: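 Read-out is androstenedione secreted into medium, measured by tandem mass spectrometry after liquid-liquid extraction. Cells were H295R, dosed for 48 h per modified OECD 456; activity fitted in both directions relative to DMSO.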

[17] = target: Agonist Androgen Response Element (ARE), AR (gene 367) (UniProt P10275); assay: OT_AR_ARELUC_AG_1440: Odyssey Thera (OT) 24-hour CHO-K1 Luciferase Assay for Agonist Androgen Response Element (ARE) (AID 2283379)
Agonist Androgen Response Element (ARE), AR (gene 367), sequence (P10275 whole entry, looked up): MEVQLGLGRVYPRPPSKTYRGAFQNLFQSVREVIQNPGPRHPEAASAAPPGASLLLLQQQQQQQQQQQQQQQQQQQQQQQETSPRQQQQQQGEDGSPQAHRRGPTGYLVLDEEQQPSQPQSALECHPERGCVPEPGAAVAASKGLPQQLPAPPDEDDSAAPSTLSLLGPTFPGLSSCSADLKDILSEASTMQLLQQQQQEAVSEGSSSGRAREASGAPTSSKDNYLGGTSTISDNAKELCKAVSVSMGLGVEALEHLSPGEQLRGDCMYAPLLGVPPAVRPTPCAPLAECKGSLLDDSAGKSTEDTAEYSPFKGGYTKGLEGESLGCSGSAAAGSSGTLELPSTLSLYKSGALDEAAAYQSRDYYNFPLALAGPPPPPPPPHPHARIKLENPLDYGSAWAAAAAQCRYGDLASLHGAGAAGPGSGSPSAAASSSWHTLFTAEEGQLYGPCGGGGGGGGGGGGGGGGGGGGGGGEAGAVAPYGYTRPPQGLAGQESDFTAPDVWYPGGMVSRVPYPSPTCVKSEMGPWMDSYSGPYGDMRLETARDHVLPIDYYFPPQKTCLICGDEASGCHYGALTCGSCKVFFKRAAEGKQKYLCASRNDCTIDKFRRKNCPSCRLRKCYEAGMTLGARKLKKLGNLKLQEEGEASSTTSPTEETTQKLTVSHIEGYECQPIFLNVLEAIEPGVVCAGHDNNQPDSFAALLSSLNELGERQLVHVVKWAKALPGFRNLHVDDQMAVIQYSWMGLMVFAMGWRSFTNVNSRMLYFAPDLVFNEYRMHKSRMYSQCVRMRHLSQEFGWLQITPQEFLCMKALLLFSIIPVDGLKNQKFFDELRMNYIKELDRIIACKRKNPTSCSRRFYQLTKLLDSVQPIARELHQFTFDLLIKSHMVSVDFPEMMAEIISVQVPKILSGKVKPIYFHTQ
Outline: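 Agonist mode, 24 h exposure in CHO-K1 ARE-luciferase cells; values reflect luminescence induction over vehicle.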

Measured: AC50

Oc1cc(Cl)ccc1Oc1ccc(Cl)cc1Cl
inactive: [6] | [7] | [8] | [9] | [10] | [11] | [12]
active: [1] 21.3 µM [middle of 4 runs] | [2] 585 nM [middle of 4 runs] | [3] 11.9 µM | [4] 12 µM | [5] 11.9 µM and 11.6 µM

CCC(C)Nc1c([N+](=O)[O-])cc(C(C)(C)C)cc1[N+](=O)[O-] (configuration not stated)
inactive: [13] | [15] | [6] | [7] | [11]
active: [1] 8.98 µM | [14] 12.2 µM | [5] 84.6 µM and 73.7 µM | [15] 83.6 µM | [8] 74.6 µM | [9] 74.5 µM | [10] 71.7 µM | [12] 78.1 µM

ClC1C(Cl)C(Cl)C(Cl)C(Cl)C1Cl (configuration not stated)
inactive: [3] | [4] | [5] | [15] | [6] | [7]
active: [1] 5.04 µM and 18.5 µM and 14.4 µM | [9] 50 µM

O=[N+]([O-])c1c(Cl)c(Cl)c(Cl)c(Cl)c1Cl
inactive: [13] | [14] | [5] | [6] | [7] | [8] | [9] | [10] | [16] | [11] | [12]

COP(=O)(OC)OC=C(Cl)Cl
inactive: [13] | [14] | [5] | [15] | [6] | [7]

CNC(=O)Oc1cccc(N=CN(C)C)c1
inactive: [13] | [14] | [3] | [6] | [7] | [9] | [10]

O=C1c2ccccc2C(=O)N1SC(Cl)(Cl)Cl
inactive: [13] | [14] | [4] | [6] | [7] | [9] | [10]

CCOCN(C(=O)CCl)c1c(C)cccc1CC
inactive: [13] | [14] | [5] | [15] | [6] | [7]
active: [5] 654 nM

COc1nn(CSP(=S)(OC)OC)c(=O)s1
active: [10] 13.6 µM | [11] 33.1 µM
inactive: [13] | [14] | [3] | [4] | [15] | [6] | [7] | [8] | [9] | [12]

O=C(O)CCCOc1ccc(Cl)cc1Cl
inactive: [17] | [5] | [15] | [6] | [7]

CN1CSC(=S)N(C)C1
inactive: [13] | [14] | [3] | [4] | [6] | [7]

CNC(=O)/C=C(\C)OP(=O)(OC)OC
inactive: [13] | [14] | [4] | [5] | [15] | [6] | [7] | [8] | [9] | [10] | [11] | [12]

CNC(=O)Oc1ccccc1OC(C)C
inactive: [13] | [14] | [5] | [15] | [6] | [7] | [8] | [9] | [10] | [11] | [12]
